From PubChem BioAssay AID1159580 (chemical genetic matrix, 2015)
Several values for one entry are separate records, joined by “and”; a condition that tells them apart may be missing. Equal values may be shown once. Screen size: about 5,500 compounds; about 2,000 (36%) were called active. Inconclusive results (about 18%) are left out. Rule as the data show it: active = normalized growth mostly below about 0.91 (no sharp cut-off); inconclusive = no clear call, values can overlap the other calls; inactive = mostly above about 0.92. The list shows a part of the results.

Assay: chemical genetic growth profiling, strain panel (AID 1159580);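 also: tested at 20 µM; growth read once vehicle control cultures reached saturation at 30 °C; 1 = growth at the plate median or of vehicle wells; lower values mean less growth of the strain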
Details: S. cerevisiae deletion strains, growth OD

Measured: normalized growth

C[C@@H]1CC2C3CCC4=CC(=O)C=C[C@]4(C)[C@@]3(F)[C@@H](O)C[C@]2(C)[C@@]1(O)C(=O)COP(=O)(O)O (stereo partly drawn)
inactive: locus YAL021C, strain ccr4, stronger effect = lower value 0.961 | locus YAL026C, strain drs2, stronger effect = lower value 0.985 | locus YAL030W, strain snc1, stronger effect = lower value 0.996 | locus YBL061C, strain skt5, stronger effect = lower value 0.978 | locus YBR009C, strain hhf1, stronger effect = lower value 0.976 | locus YBR021W, strain FUR4, stronger effect = lower value 1.02 | locus YBR023C, strain chs3, stronger effect = lower value 0.981 | locus YBR171W, strain sec66, stronger effect = lower value 0.944 | locus YBR229C, strain ROT2, stronger effect = lower value 1 | locus YBR231C, strain swc5, stronger effect = lower value 0.955 | locus YBR279W, strain paf1, stronger effect = lower value 0.989 | locus YCL011C, strain gbp2, stronger effect = lower value 0.997 | locus YCL016C, strain dcc1, stronger effect = lower value 1.02 | locus YCL029C, strain bik1, stronger effect = lower value 1.01 | locus YCL061C, strain MRC1, stronger effect = lower value 0.971 | locus YCL069W, strain vba3, stronger effect = lower value 0.996 | locus YCR088W, strain abp1, stronger effect = lower value 0.975 | locus YDL005C, strain med2, stronger effect = lower value 0.987 | locus YDL035C, strain GPR1, stronger effect = lower value 1.03 | locus YDL040C, strain nat1, stronger effect = lower value 0.964 | locus YDL074C, strain BRE1, stronger effect = lower value 1.02 | locus YDL101C, strain DUN1, stronger effect = lower value 1.01 | locus YDL134C, strain PPH21, stronger effect = lower value 1.02 | locus YDL185W, strain tfp1, stronger effect = lower value 1 | locus YDL192W, strain arf1, stronger effect = lower value 1.01 | locus YDR001C, strain nth1, stronger effect = lower value 0.94 | locus YDR069C, strain doa4, stronger effect = lower value 0.942 | locus YDR101C, strain arx1, stronger effect = lower value 0.996 | locus YDR137W, strain rgp1, stronger effect = lower value 0.97 | locus YDR159W, strain sac3, stronger effect = lower value 0.961 | locus YDR162C, strain NBP2, stronger effect = lower value 1.02 | locus YDR195W, strain ref2 0.936 | locus YDR297W, strain sur2, stronger effect = lower value 0.979 | locus YDR318W, strain mcm21, stronger effect = lower value 0.992 | locus YDR334W, strain swr1, stronger effect = lower value 0.943 | locus YDR335W, strain msn5, stronger effect = lower value 0.949 | locus YDR388W, stronger effect = lower value 1 | locus YDR392W, strain spt3, stronger effect = lower value 1.06 | locus YDR502C, strain sam2, stronger effect = lower value 1.01 | locus YEL003W, strain gim4, stronger effect = lower value 0.98 | locus YEL037C, strain rad23, stronger effect = lower value 0.978 | locus YEL061C, strain CIN8 (second series), stronger effect = lower value 0.961 | locus YEL061C, strain CIN8, stronger effect = lower value 1.01 | locus YER015W, strain faa2, stronger effect = lower value 0.98 | locus YER016W, strain bim1, stronger effect = lower value 1.02 | locus YER110C, stronger effect = lower value 1.01 | locus YER111C, strain swi4, stronger effect = lower value 0.98 | locus YER155C, strain BEM2 (second series), stronger effect = lower value 0.972 | locus YER155C, strain BEM2, stronger effect = lower value 1.01 | locus YER167W, strain BCK2, stronger effect = lower value 1.01 | locus YFR010W, strain ubp6, stronger effect = lower value 0.936 | locus YGL078C, strain dbp3, stronger effect = lower value 1.01 | locus YGL086W, strain mad1, stronger effect = lower value 1.02 | locus YGL167C, strain pmr1, stronger effect = lower value 0.954 | locus YGL173C, strain kem1, stronger effect = lower value 1 | locus YGL227W, strain vid30, stronger effect = lower value 0.972 | locus YGL240W, strain doc1, stronger effect = lower value 0.957 | locus YGL248W, strain PDE1, stronger effect = lower value 0.998 | locus YGL253W, strain hxk2, stronger effect = lower value 0.99 | locus YGR135W, strain pre9, stronger effect = lower value 1 | locus YGR229C, strain SMI1, stronger effect = lower value 1.01 | locus YGR252W, strain gcn5, stronger effect = lower value 0.929 | locus YHR013C, strain ard1, stronger effect = lower value 1 | locus YHR027C, strain rpn1, stronger effect = lower value 0.982 | locus YHR030C, strain SLT2, stronger effect = lower value 1.01 and 0.995 | locus YHR079C, strain IRE1 (second series), stronger effect = lower value 0.992 | locus YHR079C, strain IRE1, stronger effect = lower value 1 | locus YHR094C, strain hxt1, stronger effect = lower value 1 | locus YHR129C, strain ARP1, stronger effect = lower value 1.01 | locus YHR142W, strain chs7, stronger effect = lower value 0.976 | locus YHR200W, strain rpn10, stronger effect = lower value 1 | locus YIL066C, strain RNR3, stronger effect = lower value 1.03 | locus YIL073C, strain SPO22, stronger effect = lower value 1.02 | locus YIL125W, strain kgd1, stronger effect = lower value 0.994 | locus YIR030C, strain dcg1, stronger effect = lower value 1.01 | locus YJL092W, strain hpr5, stronger effect = lower value 0.987 | locus YJL095W, strain BCK1 (second series), stronger effect = lower value 0.982 | locus YJL095W, strain BCK1, stronger effect = lower value 1.01 and 0.997 | locus YJL115W, strain asf1, stronger effect = lower value 0.959 | locus YJL129C, strain trk1, stronger effect = lower value 0.942 | locus YJL134W, strain LCB3, stronger effect = lower value 1.01 | locus YJL154C, strain vps35, stronger effect = lower value 0.952 | locus YJL164C, strain tpk1, stronger effect = lower value 1.02 | locus YJL166W, strain qcr8, stronger effect = lower value 0.917 | locus YJL168C, strain set2, stronger effect = lower value 0.992 | locus YJL187C, strain SWE1 (second series), stronger effect = lower value 1.01 | locus YJL187C, strain SWE1, stronger effect = lower value 0.988 | locus YJR043C, strain POL32, stronger effect = lower value 1.02
